Compound activity deposited in PubChem BioAssay by National Center for Advancing Translational Sciences (NCATS).
Hits are enriched below; roughly 8.1% of the tested compounds scored in any of these assays.
SW480 rerep – induces DNA re-replication in SW480 colon adenocarcinoma cells | AID 624297 | Potency, µM (top dose mostly 46.1 µM), for the others: at the top dose re-replication activation, hits mostly activators | SW480 DNA re-replication, Hoechst DNA content imaging, 48 h | 340,000 compounds, 1.8% hits; further: % of control where 0% means no effect; nearly all actives have a fitted effect of over 55% in size
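Treated cells incubate 48 hr (37 C, 5% CO2), are stained 40 min with Hoechst, and nuclear fluorescence is enumerated; a rise in nuclei with high DNA signal marks re-replication.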
MCF10A rerep – induces DNA re-replication in MCF 10a normal breast cells | MCF 10A DNA re-replication, Hoechst nuclear intensity, 48 h | Potency, µM (titrated, usually from 46.1 µM), inactives show at the highest dose activity, positive = re-replication, most hits filed as activators | 350,000 compounds, 2.9% hits | AID 624296; further: % of control where 0% means no effect; nearly all actives have a fitted effect of over 50% in size
ELG1 DNA repair – blocks ELG1-dependent DNA repair in HEK293T cells; HEK293T ELG1-luciferase reporter, luminescence, 16 h; DNA damage induced by 5-fluorouridine; 330,000 compounds, 2.3% hits; Potency, µM (top dose mostly 46.1 µM), without a hit: top-dose activity change, negative = inhibition, most hits filed as inhibitors; further: on the % scale 0 is the no-effect control and ±100 the full control effect; nearly all actives have a fitted effect of over 55% in size
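Step one: seed 2,000 cells per well. Step two: pin-transfer compound or DMSO alongside 5-fluorouridine. Step three: incubate 16 hr, 37 °C, 5% CO2. Step four: add ONE-Glo, wait 30 min, read luminescence.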
KB-3-1 cytotox – kills parental KB-3-1 adenocarcinoma cells. Potency, µM (doses to about 46.1 µM), hits mostly cytotoxic. KB-3-1 viability, CellTiter-Glo ATP luminescence, 72 h. 400,000 compounds, 1.4% hits; further: on the % scale 0 is the no-effect control and ±100 the full control effect; nearly all actives have a fitted effect of over 60% in size
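Multi-concentration cytotoxicity screen in KB-3-1 cells grown in DMEM lacking phenol red with 10% FBS. After 72 h at 37 °C with compound, ATP-dependent luminescence was recorded.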
KB-V1 cytotox – kills drug-selected multidrug resistant KB-V1 cells; KB-V1 MDR cells viability, CellTiter-Glo, 72 h; Potency, µM (series often up to 46.1 µM), usual class: cytotoxic; 400,000 compounds, 3.4% hits; AID 1347076; further: on the % scale 0 is the no-effect control and ±100 the full control effect; nearly all actives have a fitted effect of over 60% in size
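Cells of the MDR subline KB-V1 are plated, dosed with compound at multiple concentrations, and incubated 72 h at 37 degrees C; CellTiter-Glo is then added and luminescence read after 10 min.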
* hit, by the source's call; i = inactive; ? = inconclusive; nt = no result given; [ ] = remark or other dose. The call rests on the fitted dose curve; in most records, active means well fitted curve in the direction sought with a large enough effect; inconclusive means small, poorly fitted or top-dose-only effect, or another doubt; inactive means no such curve, though single readings can be large; an effect the other way counts as inactive or inconclusive. Potency means the concentration at half of the fitted maximal effect.

SMILES	SW480 rerep	MCF10A rerep	ELG1 DNA repair	KB-3-1 cytotox	KB-V1 cytotox
Cc1nc2c(OCC(=O)c3ccc(F)cc3)cccn2c1N(C)Cc1cccs1	nt	nt	nt	i	i
COc1cc(C2CC(=O)N(Cc3ccc(F)cc3)c3ccccc3S2)cc(OC)c1OC (stereo not drawn)	nt	nt	nt	?	12µM*
CC(C)COc1ccc(C(=O)Nc2scc(-c3ccc(Cl)cc3Cl)c2C(N)=O)cc1	5%	?	-13%	3.3µM*	3.7µM*
CC1=C(C#N)C(C)(C)C(C#N)=C(C)N1	nt	nt	nt	i	i
CCOc1ccc(CN(C)c2nc(-c3cccnc3)nc3ccccc23)cc1OC	13%	?	18µM*	i	?
O=C(c1ccco1)N1CCN(Cc2nc3ccc([N+](=O)[O-])cc3c(=O)n2-c2ccccc2F)CC1	-4%	4%	23µM*	i	i
Cc1ccc([C@@H]2C[C@H]3[C@@H](CN2S(=O)(=O)c2ccc(Cl)cc2)C(=O)C[C@@H](c2ccc(C)cc2)N3S(=O)(=O)c2ccc(Cl)cc2)cc1	nt	nt	nt	i	i
CCN(CC(=O)Nc1sc2c(c1C#N)CCC(C)C2)CC(=O)NC1CCS(=O)(=O)C1 (stereo not drawn)	?	2%	18µM*	i	i
CSc1cccc(NC(=O)COC(=O)C2(c3ccccc3)CC2)c1	?	0%	-3%	i	18µM*
N=c1c2c(n(Cc3ccc(Cl)c(Cl)c3)c3c1CCC3)CCCC2	2%	?	1%	i	i
Cc1ccc(Nc2nc(-c3c(C)nc4ncccn34)cs2)cc1	0.058µM*	?	5%	0.0058µM*	0.33µM*
CN(C)S(=O)(=O)Oc1cccc(C(=O)Nc2ccc(Cl)cc2)c1	-5%	?	?	9.2µM*	i
CCCc1nc2ccc(NC(C)=O)cc2c(=O)n1Cc1cccc(Cl)c1	2%	-10%	?	i	i
COc1cc(C(=O)N2CCN(c3ccc(C)cc3C)CC2)cc(OC)c1OC	6.5µM*	18µM*	?	2.3µM*	?
NC(=S)N/N=C/c1ccc(-c2cccc([N+](=O)[O-])c2)o1	-2%	?	-25%	?	?
COc1ccc(CCNC(=O)c2cccc(Nc3nc4ccccc4nc3-n3nc(C)cc3C)c2)cc1OC	nt	nt	nt	i	i
CC(=O)Oc1ccc(C(=O)Nc2cccc(C(=O)c3ccc(C)c(C)c3)c2)cc1	-6%	?	-3%	16µM*	9.2µM*
COc1ccc(CNc2ccc3c(c2)ncn3-c2ccccc2OC)cc1	?	18%	?	i	16µM*
CCC(=O)Nc1cc(-c2nn(C)c(=O)c3ccccc23)ccc1OC	-5%	3%	?	i	12µM*
c1ccc(CN2CCN(c3nc(-c4ccccn4)nc4ccccc34)CC2)cc1	-16%	-1%	8.2µM*	i	i
COC(=O)c1ccc(CNC(=O)COC(=O)/C=C/c2cccc(OC)c2)cc1	nt	nt	nt	i	i
COc1ccccc1C(=O)Nc1ccc(C(=O)/C=C/c2cccs2)cc1	?	?	5%	i	23µM*
COc1cccc(-c2cc(C(=O)Nc3cc(Cl)ccc3O)on2)c1	nt	nt	nt	i	i
CCCc1nnc(SCC(=O)Nc2nc(C)cs2)n1CCOC	-5%	10%	?	i	?
CN(C)C(=O)C(=O)c1cccn1-c1cccc(Cl)c1C#N	1%	0%	9%	i	i
SMILES	SW480 rerep	MCF10A rerep	ELG1 DNA repair	KB-3-1 cytotox	KB-V1 cytotox
CC(C)(C)OC(=O)N[C@@H](C(=O)OC(C)(C)C)c1ccc(Br)cc1	-5%	2%	?	i	i
COc1cc(NC(=O)c2noc3c2CC(C(C)(C)C)CC3)cc(OC)c1OC (stereo not drawn)	nt	nt	nt	i	16µM*
COc1ccc(-c2cc(-c3cccs3)nc3sc(C#N)c(N)c23)cc1	?	16µM*	?	i	?
CC(C)Cn1c(N)c(C(=O)COC(=O)c2cccn2C)c(=O)n(C)c1=O	-1%	25%	9.2µM*	?	i
CC1=CC(C)C(C[N+]2(C)CCCCC2)C(C)C1 (stereo not drawn)	2%	2%	-4%	i	i
CCN(CC)S(=O)(=O)c1ccc2c(c1)C(=NO)c1cc(S(=O)(=O)N(CC)CC)ccc1-2	?	8.2µM*	7.3µM*	6.5µM*	12µM*
C[C@@H]1CN([C@@H](C)CO)C(=O)c2cc(Br)cnc2O[C@H]1CN(C)Cc1ccccc1C(=O)O	nt	nt	nt	i	i
CC(C)C(=O)Nc1ccc(C(=O)c2ccccc2)cc1	-7%	2%	?	i	13µM*
Cc1nc(-c2ccncc2)sc1C(=O)Nc1ccc(Cl)cc1	-116%	1%	?	i	i
Cc1ccccc1C(=O)/C(C#N)=N/Nc1c(C)n(C)n(-c2ccccc2)c1=O	?	-4%	-6%	i	0.46µM*
COc1ccccc1-n1c(SCC(=O)c2ccc(O)cc2O)nc2cc([N+](=O)[O-])ccc21	-6%	?	-28%	i	16µM*
Cc1ccc(NC2SC(=O)N(Cc3cccc(C(=O)O)c3)C2=O)cc1 (stereo not drawn)	8%	8%	14%	i	i
CCOc1ccc(S(=O)(=O)NCc2cccn2Cc2cccc(C)c2)cc1	nt	nt	nt	i	i
O=C(O)c1ccc(C=C(c2nc3ccccc3s2)c2nc3ccccc3s2)cc1	6%	18µM*	-1%	?	?
CCc1ccccc1NC(=O)CN(C)C(=O)Cn1ncc(Cl)c(Cl)c1=O	6.5µM*	5.8µM*	?	?	?
O=C(NC(c1ccco1)c1cc(Cl)c2cccnc2c1O)c1cccs1 (stereo not drawn)	nt	nt	nt	i	?
CCN(CC)CCN(C(=O)c1ccco1)c1nc2c(C)c(C)ccc2s1	nt	nt	nt	i	i
Cc1sc2nnn(CC(=O)N3CCN(C(=O)c4ccco4)CC3)c(=O)c2c1C	0%	-1%	nt	i	i
Cc1ccc2c(c1)-c1c(ssc1=S)C(C)(C)N2C(=O)CSc1nncn1C	-4%	-3%	-13%	?	?
COc1ccc(-c2cc(C(=O)Nc3cc(C)on3)c3ccccc3n2)c(OC)c1	3%	8%	18µM*	i	i
COc1ccccc1-c1sc2cc3c(cc2c1-c1ccc(OCCN2CCCCC2)cc1)OCO3	5%	10µM*	-1%	?	?
O=C(O)C1Cc2ccccc2CN1C(=O)c1ccccc1 (stereo not drawn)	-6%	-6%	8%	i	i
CCOC(=O)CC1(CCc2ccccc2)Oc2ccccc2O1	nt	nt	nt	i	i
